# In PubChem BioAssay AID1259415 (National Center for Advancing Translational Sciences (NCATS), 2018):
# The campaign covered roughly 410,000 compounds. About 18,000 (4.4%) were called active. Another 7% or so got no clear call; they are omitted. Shown is part of a subset that was picked to be rich in actives. Unmarked numbers belong to inactive results. Cut-off read from the data, not from the text of the source: active = activity change below about -60%; inconclusive = no clear call, values can overlap the other calls; inactive = above about -39%.
# Assay: qHTS Assay for inhibitors of the human cytomegalovirus (HCMV)
# Conditions: HFF cells, HCMV-luciferase reporter, 72 h; at 57.5 µM; hits give low values
# Outline: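 Cell-based, HFFs, 1000 cells/well, 16 h 37C; cpds in DMSO + HCMV-luc, MOI 1 PFU/cell; 72 h 37C; OneGlo luminescence after 5 min RT; norm. to buffer vs Salinomycin 10uM.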
# % is set by controls: 0 for no effect and ±100 for the full control effect.
row,SMILES,"activity change, negative = inhibition"
1,Cc1ccc(CCNC(=O)c2ccc3c(c2)N(Cc2cc(C)ccc2C)C(=O)c2ccccc2S3=O)cc1 (centres undefined),-0.139%
2,O=C(NCc1ccc(Cl)cc1)C1CCN(S(=O)(=O)c2cccs2)CC1,-33.3%
3,COc1ccccc1CNC(=O)COC(=O)c1sc(C)nc1C,-2.84%
4,CCC(c1nnnn1C1CCCC1)N(Cc1cccs1)Cc1cc2cccc(C)c2[nH]c1=O (centres undefined),-63.3% (active)
5,Cc1cc(C)n(CC(C)NCc2c(C(=O)N3CCOCC3)nc3c(C)cccn23)n1 (centres undefined),16%
6,Fc1ccccc1OCCCCn1cncn1,-9.84%
7,COc1ccc(-c2cnc(SCCNC(=O)c3ccc4c(c3)OCO4)[nH]2)cc1,-28.5%
8,Fc1ccccc1N=C1Nc2cccc3cccc1c23,-68.6% (active)
9,O=C1CCCCN1CCCC(=O)N1CCCC(Nc2ccc(F)cc2)C1 (centres undefined),4.92%
10,O=c1oc(-c2ccco2)nc2sc3c(c12)CCCCC3,69%
11,COc1cc(/C=N/O)cc(Br)c1OS(=O)(=O)c1ccc(C)cc1,-76.2% (active)
12,CC(=O)c1ccc(NC(=O)CSc2c(C(C)C)cnc3c2c(=O)n(C)c(=O)n3C)cc1,-7.7%
13,CCN(C(=O)c1sc2cc(OC)ccc2c1Cl)c1ccccc1,-99.2% (active)
14,CCc1ccccc1OCCSc1nc(-c2cccs2)nc2cc(=O)[nH]n12,-12.5%
15,COc1cc(C(=O)NCCc2csc3nc(-c4ccccc4C)nn23)cc(OC)c1OC,7.41%
16,COc1cc(OC)cc(C2=Cc3ccccc3C(CC(=O)c3ccco3)N2c2ccc(-c3cnc(OC)nc3)cc2)c1 (centres undefined),18.6%
17,Cc1ccccc1OCCOc1ccc([N+](=O)[O-])cc1/C=N/n1cnnc1,-98.2% (active)
18,COc1ccccc1C(=O)Nc1c(C(=O)Nc2ccc(C)cc2)oc2ccccc12,14.6%
19,Cc1ccc(C2CC2C(=O)NN)cc1 (centres undefined),7.91%
20,Cc1ccc(-c2nnc3c4ccccc4c(C)nn23)cc1NC(=O)c1cccc(Br)c1,35.9%
21,CCC1Oc2ccc(Cl)cc2N(CC(=O)O)C1=O (centres undefined),-13.4%
22,O=C(CSc1nc2nccnc2c(=O)n1Cc1cccs1)Nc1ccccc1F,-31.3%
23,COC(=O)Cn1cnc2scc(-c3ccc(C)c(C)c3)c2c1=O,-22.1%

row,SMILES,"activity change, negative = inhibition"
1,O=S(=O)(c1cnccc1N1CCN(/N=C/c2ccc(Br)cc2)CC1)N1CCCCC1,-6.47%
2,Cc1ccnc(NC(=O)C2CCN(S(=O)(=O)c3c(C)c(C)cc(C)c3C)CC2)c1,-4.39%
3,COc1cncc(-c2cnc3sc(NCCc4ccccn4)nn23)c1,-64.8% (active)
4,COc1ccccc1NC(=O)C(=O)c1cc(C)n(-c2ccccc2F)c1C,-34.6%
5,COc1cccc(NC(=O)CSC2=Nc3ccccc3C3=NC(CC(=O)NC4CCCCC4)C(=O)N23)c1 (centres undefined),14%
6,Cc1nn2c(=O)cc(COC(=O)c3cccc(NC(=O)COc4ccccc4Cl)c3)nc2s1,14%
7,C/C(=N\NS(=O)(=O)c1ccc(Cl)cc1)c1ccc(NC(=O)c2ccco2)cc1,-65.3% (active)
8,CCOc1cc2[nH]c(=O)n(Cc3ccc(C(=O)NCCCN4CCCC4=O)cc3)c(=O)c2cc1OCC,-26.6%
9,O=S(=O)(c1ccc(Cl)s1)N1CCC2(CC1)OCCO2,-18.3%
10,O=C(CN1C(=O)c2ccccc2S1(=O)=O)N1CCc2ccccc21,-93.9% (active)
11,COc1cccc(OCCn2c(-c3ccc(Br)cc3)nc3ccccc3c2=O)c1,43%
12,CC(=O)Nc1ccc(S(=O)(=O)N2CCN(CCCOc3cc(C)ccc3C)CC2)cc1,-65.9% (active)
13,COc1ccc(Nc2cc(C)nc(-n3nc(C)cc3C)n2)cc1,-84.3% (active)
14,Cn1c(=O)c2sccc2n2c(CCC(=O)NCc3ccccc3Cl)nnc12,9.44%
15,Cc1ccc(C(=O)Nc2nc(-c3ccccc3)ns2)cc1,27%
16,O=C(OCc1nc2ccccc2[nH]1)C1CCCCC1,4.12%
17,CCOc1cccc2sc(N3CCN(C(=O)C4CC4)CC3)nc12,-12.2%
18,COc1ccc(C(C)(O)c2nc(-c3cc(F)cc(F)c3)cs2)cc1 (centres undefined),-96% (active)
19,CC(C)c1ccc(S(=O)(=O)N2CCC3(CC2)OCCO3)cc1,-60.4% (active)
20,COC(=O)c1ccccc1NC(=O)Cn1c(=O)cc(C)c2c(C)nn(-c3cccc(Cl)c3C)c21,-6.78%
21,COc1ccc(Cc2nc3ccc(C(=O)NCc4ccccc4Cl)cc3o2)cc1,-18%
22,Cc1ccc(OCC(=O)Nc2ccc(C(=O)O)cc2NC(=O)COc2ccc(C)c(C)c2)cc1C,-98.3% (active)
23,CCCCN(CC)CCCNC(=O)CS(=O)(=O)Cc1nc(-c2cccc(OC)c2)oc1C,29.6%

row,SMILES,"activity change, negative = inhibition"
1,Cc1ccc(OCc2nc(C#N)c(N3CCCC3)o2)cc1,-14.4%
2,Cc1cccc(N2CCN(C(=O)Cn3ncc4c5ccccc5n(C)c4c3=O)CC2C)c1 (centres undefined),17.6%
3,COc1cc(C(=O)Nc2cc(C(F)(F)F)ccc2N2CCOCC2)ccc1O,37.5%
4,Cc1ccc(CCN2CC(C(=O)NCCc3ccccc3)CC2=O)cc1 (centres undefined),-5.82%
5,CC(Nc1ccc(-c2nc(-c3ccco3)no2)cc1[N+](=O)[O-])c1ccccc1 (centres undefined),41.2%
6,Fc1ccccc1CCNc1nnnn1-c1ccccc1,-28.9%
7,C#CCCCc1nc2ccccc2c(=O)n1N,56.9%
8,Cc1cc(=O)oc(C)c1C(=O)Nc1cnc2ccccc2c1,38.4%
9,O=C(c1ccc(Br)cc1)N(Cc1cccs1)c1ccc(F)cc1,-5.5%
10,Cc1ccc(O)c(NC(=O)c2cc(-c3ccco3)on2)c1,-60.7% (active)
11,COc1ccc(NC(=O)CCNS(=O)(=O)c2ccc3c(c2)CCCC(=O)N3)cc1Cl,-20.5%
12,O=C(Nc1nc2ccc(F)cc2s1)c1nc(SCc2ccccc2F)ncc1Cl,7.44%
13,Cc1cc(C)n(C(=O)c2ccc(C)c(S(=O)(=O)N3CCOCC3)c2)n1,-11.1%
14,CN(C)S(=O)(=O)c1ccc(N2CCCC2=O)c([N+](=O)[O-])c1,-23.4%
15,Cc1cc(C)cc(-n2c(SCC(=O)NCC3CCCO3)nc3c([nH]c4ccccc43)c2=O)c1 (centres undefined),10.8%
16,CCc1ccc(N2C(=O)CN(S(=O)(=O)CC)CC2(C)C(=O)NC2CCCCC2)cc1 (centres undefined),0%
17,CCCNC(=O)C1CCC(Cn2c(=O)c3sccc3n(Cc3ccccc3F)c2=O)CC1 (centres undefined),1.25%
18,O=C(NCc1cccc(C(F)(F)F)c1)c1cccc(S(=O)(=O)N2CCN(Cc3ccccc3)CC2)c1,0.707%
19,CCc1ccc(NC(=O)CN2C(=O)C(c3ccccc3)=NC23CCCCCC3)cc1,16.1%
20,O=C(Nc1cccc(Cl)c1N1CCOCC1)c1cccnc1,-21.6%
21,O=C(COC(=O)c1ccccc1F)Nc1cc(S(=O)(=O)N2CCOCC2)ccc1N1CCCC1,-28.5%
22,NS(=O)(=O)c1ccc2nc(NC(=O)COc3ccccc3)sc2c1,-8.44%
23,CC(C)c1ccc2oc(-c3cc(NC(=O)c4cccs4)ccc3Cl)nc2c1,-18.9%

row,SMILES,"activity change, negative = inhibition"
1,Cc1cccc(NC(=O)Cn2nc(-c3ccc(Cl)cc3)c3ccccc3c2=O)c1,-6.04%
2,CCCCNC(=O)CN1C(=O)NC(Cc2ccccc2)(Cc2ccccc2)C1=O,-14.4%
3,COc1ccccc1N1CCN(S(=O)(=O)CCNC(=O)COc2ccc(F)cc2)CC1,65.8%
4,COc1ccccc1N(CC(=O)N1CCCCC1)S(=O)(=O)c1ccccc1,-0.178%
5,O=C(CCCC(=O)N(CC(=O)NC1CCCC1)Cc1ccccc1Cl)Nc1ccccn1,-99.6% (active)
6,O=C(NCCCN1CCCC1=O)c1ccc(S(=O)(=O)Nc2ccccc2)cc1,-28.4%
7,COc1ccc(C)cc1NC(=O)CSc1nnc2ccc(-c3ccccn3)nn12,-16.1%
8,CC(C)c1ccc(S(=O)(=O)Nc2ccc(O)c(Sc3nc4ccccc4s3)c2)cc1,-0.0854%
9,Oc1ccc(Br)cc1/C=N/Nc1ccccn1,-97% (active)
10,CN1C(=O)/C(=C/C=C2\SCCN2C)OC1=S,143%
11,Cc1cccn2c(=O)c(C(=O)NC(C)c3ccccc3)cnc12 (centres undefined),-18.5%
12,Cc1cc(C)cc(NC(=O)Cn2c(=O)c3ccccc3n3nncc23)c1,2.01%
13,Cc1c(Cl)cccc1NC(=O)C1CCCN(C(=O)c2cnn(-c3ccccc3)c2-n2cccc2)C1 (centres undefined),-29.6%
14,O=C(c1ccc(N2CCCC2=O)cc1)N1CCN(c2ccc(C(F)(F)F)cc2[N+](=O)[O-])CC1,-85.8% (active)
15,O=S(=O)(NCC(c1ccccc1)N1CCc2ccccc21)c1ccccc1 (centres undefined),1.26%
16,COc1ccccc1-c1nnc(C2CCN(C(=O)c3ccc(Cl)cc3)CC2)o1,-8.12%
17,Cc1cc(-c2ccc(S(=O)(=O)N3CCN(c4cccc(C(F)(F)F)c4)CC3)s2)on1,-38.1%
18,Cc1ccc(CNC(=O)CCCNC(=O)c2ccc(Cl)cc2)n1C,43.4%
19,CCOC(=O)CNC(=O)c1cc2c(=O)n3cccc(C)c3nc2s1,9.74%
20,Cc1ccc(/C=N/NC(=O)C2=NNC(c3ccccc3)(c3ccccc3)C2)c(O)c1,-93.6% (active)
